Assay outcomes deposited in PubChem by several laboratories.
This is a sample that favours compounds with a hit; in the whole collection about 3.6% have one here.
Peg3 prom inh = Peg3 promoter-driven luciferase inhibitors, primary screen, cell-based, HeLa, luciferase luminescence. HeLa PEG-Prom luciferase reporter, overnight. inhibition, % at 20 µM. 360,000 compounds, 1.7% hits;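 active = inhibition of at least 50% at 20 µM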
Mdm2 MdmX PPI = inhibitors of human Mdm2-MdmX association, primary screen, cell-based, luminescence, split luciferase, SaOS-2, uHTS; Protein Mdm4 (Homo sapiens) + E3 ubiquitin-protein ligase Mdm2 (Homo sapiens), …; SaOS-2 split-luciferase Mdm2/MdmX complementation; inhibition, % at 8 µM; 330,000 compounds, 3% hits; AID 485346, 2010;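 active = inhibition of at least 50% at 8 µM in the primary screen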
Target sequence (O15151 whole entry, looked up): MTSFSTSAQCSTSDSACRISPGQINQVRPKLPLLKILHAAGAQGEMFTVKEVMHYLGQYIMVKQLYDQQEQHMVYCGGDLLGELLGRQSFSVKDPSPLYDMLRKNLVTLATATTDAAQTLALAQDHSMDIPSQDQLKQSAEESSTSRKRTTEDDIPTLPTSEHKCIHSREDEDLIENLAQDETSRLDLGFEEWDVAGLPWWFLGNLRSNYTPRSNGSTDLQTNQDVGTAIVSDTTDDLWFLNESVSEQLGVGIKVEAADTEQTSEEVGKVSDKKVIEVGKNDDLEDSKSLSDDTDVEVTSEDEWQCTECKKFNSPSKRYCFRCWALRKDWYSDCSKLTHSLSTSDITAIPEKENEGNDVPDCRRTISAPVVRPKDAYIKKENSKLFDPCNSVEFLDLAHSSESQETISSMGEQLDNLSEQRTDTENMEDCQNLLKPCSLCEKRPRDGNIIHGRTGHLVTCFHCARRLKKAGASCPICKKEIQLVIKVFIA
Target sequence (Q00987 whole entry, looked up): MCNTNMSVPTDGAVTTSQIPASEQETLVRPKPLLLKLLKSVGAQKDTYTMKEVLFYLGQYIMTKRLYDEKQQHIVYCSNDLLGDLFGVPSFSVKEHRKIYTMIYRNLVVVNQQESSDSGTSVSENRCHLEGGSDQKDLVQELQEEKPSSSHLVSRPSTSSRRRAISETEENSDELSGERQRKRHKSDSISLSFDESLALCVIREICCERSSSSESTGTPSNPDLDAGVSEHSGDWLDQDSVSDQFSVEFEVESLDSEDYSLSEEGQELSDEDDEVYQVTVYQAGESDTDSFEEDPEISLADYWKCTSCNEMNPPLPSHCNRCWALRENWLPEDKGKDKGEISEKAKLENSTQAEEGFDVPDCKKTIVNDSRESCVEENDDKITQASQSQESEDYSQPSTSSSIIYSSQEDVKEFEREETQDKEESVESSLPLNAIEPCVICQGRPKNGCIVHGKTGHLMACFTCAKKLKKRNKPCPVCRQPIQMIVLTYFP
LGR2 inh = inhibitors of bursicon-induced LGR2 CRE-luciferase signal, primary screen, cell-based, HEK293, CRE-luciferase reporter, bursicon stimulation; Drosophila bursicon receptor LGR2 (rickets); bursicon-stimulated, 4 h; inhibition, % at 9.99 µM; 380,000 compounds, 0.35% hits; AID 720647, 2013;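 active = drop in luminescence signal, shown as inhibition above about 50% in the replicate tests, limit read from the data, passing the limit was not always enough; inconclusive = probably only some replicates passing the limit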;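 note: agonist challenge used bursicon conditioned medium at about half maximal strength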
CF NFkB inh = inhibitors of PAF-induced NF-kB signaling, primary screen, cell-based, GFP fluorescence, uHTS | KKLEB NF-kB-GFP reporter, GFP fluorescence overnight | inhibition, % at 5 µM | 360,000 compounds, 0.86% hits | AID 588850, 2011;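 active = at least 50% inhibition at 5 µM, scaled per plate between neutral and stimulator controls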;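 note: PAF is a Pseudomonas aeruginosa culture filtrate used as stimulus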
HSP90 inh = HSP90 inhibitors, primary screen, cell lysate, luminescence; inhibition, % at 5.6 µM; Rabbit reticulocyte lysate, luciferase refolding luminescence, 3 h; Heat shock protein HSP 90 (rabbit reticulocyte lysate; luciferase refolding); 290,000 compounds, 0.91% hits;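 active = inhibition above the screen-wide mean plus 3 SD, computed separately per campaign, cut at about 16% in these data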;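 note: inhibitors lower the luminescence because luciferase stays unfolded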
KKLEB cytotox = cytotoxicity in KKLEB CF airway cells, primary screen, cytotoxicity control for CF NF-kB inhibitor project, cell-based, uHTS, fluorescence assay plates; KKLEB CF airway cells viability, ATPlite luminescence, overnight; hits give low values; cells stimulated with P. aeruginosa culture filtrate; activity change (cytotoxicity), % at 5 µM; 360,000 compounds, 0.36% hits; AID 602141, 2011;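 active = corrected activity change at or below -50% at 5 µM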
Mdm2-MdmX conf = Mdm2-MdmX complex disruptors, retested hits, confirmation, luminescence, single concentration | Mdm2-MdmX binding, luminescent assay | inhibition, % at 8 µM | shares compounds with Mdm2 MdmX PPI | 10,000 compounds, 55% hits | AID 489028, 2010; in the data active = inhibition above about 40%
Full FLuc ctr = full-length luciferase signal inhibition, confirmation, counter-screen for Mdm2/MdmX interaction inhibitor project, cell-based, single concentration, SaOS-2. shares compounds with Mdm2 MdmX PPI. SaOS-2 full-length luciferase counterscreen, luminescence. inhibition, % at 8 µM. 6,200 compounds, 77% hits. AID 504607, 2011;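 active = mean inhibition at 8 µM reaching about 37%, which flags the compound as non-specific, limit read from the data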;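 note: p53-null SaOS-2 cells with luciferase driven by a doxycycline-inducible promoter; compound on cells about two nights before reading with doxycycline added after day one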
Hits are given with their value; 0 = inactive; ? = inconclusive; - = no result given.

SMILES | Peg3 prom inh | Mdm2 MdmX PPI | LGR2 inh | CF NFkB inh | HSP90 inh | KKLEB cytotox | Mdm2-MdmX conf | others
O=C(NN=Cc1c(O)ccc2ccccc12)c1ccncc1 | 0 | - | - | 0 | - | 0 | -
Oc1ccccc1C(Nc1nccs1)c1ccc2cccnc2c1O (stereo not drawn) | 0 | 64 | 0 | 0 | 0 | 0 | 78 | Full FLuc ctr=48
CCOC(=O)c1c(C)oc2c1C(=O)c1ccccc1C2=O | 0 | 53.7 | 0 | 76.5 | 0 | 0 | 0
C[C@H](CO)N1C[C@H](C)[C@@H](CN(C)S(=O)(=O)c2ccc(F)cc2)Oc2ccc(NC(=O)Cc3cn(C)c4ccccc34)cc2CC1=O | - | - | 0 | - | - | - | -
Cc1cccc2cc(C#N)c(SCC(=O)NNC(=O)Cc3ccccc3)nc12 | 0 | 78.0 | - | 0 | 0 | 0 | 0
C[C@@H]1CN([C@@H](C)CO)C(=O)Cc2cc(NC(=O)Cn3cnnn3)ccc2O[C@H]1CN(C)S(=O)(=O)c1cccs1 | - | - | 0 | - | - | - | -
CCOC(=O)NC(=O)CSc1nc(C)cc(C(F)(F)F)c1C#N | 0 | 58.9 | - | 0 | 0 | 0 | 0
COc1ccc(NC(=O)Nc2ccc3c(c2)CC(=O)N([C@H](C)CO)C[C@H](C)[C@H](CN(C)S(=O)(=O)c2ccc(F)cc2)O3)cc1 | - | - | 0 | - | - | - | -
C=CCNC(=S)Nc1sc2c(c1C(N)=O)CCCC2 | 0 | 0 | 0 | 0 | 0 | 0 | -
Cn1c(=O)n(C)c2cc(NS(=O)(=O)c3ccccc3)ccc21 | 0 | 50.7 | - | 0 | 0 | 0 | 0
O=C(NCC(F)(F)F)[C@@H]1[C@@H](CO)[C@@H]2Cn3c(cccc3=O)[C@H]1N2CC1CCCC1 | - | - | 0 | - | - | - | -
CCc1ccc(NC(=O)Nc2ccon2)cc1 | 0 | 0 | 0 | 0 | 0 | 0 | -
O=[N+]([O-])c1ccc(-c2ccc(/C=N/Nc3nc(N4CCCC4)nc(N4CCCC4)n3)o2)cc1 | 0 | 92.8 | 0 | 0 | 0 | -62.0 | 66.7 | Full FLuc ctr=49.3
O=c1c(C(c2nnnn2C2CCCCC2)N2CCCCC2)coc2ccc(Cl)cc12 (stereo not drawn) | 0 | 53 | - | 0 | 0 | 0 | 0
C[C@@H]1CN([C@@H](C)CO)C(=O)c2cc(NS(C)(=O)=O)ccc2O[C@@H](C)CCCCO[C@@H]1CN(C)S(=O)(=O)c1ccccc1 | - | - | 0 | - | - | - | -
Cc1noc(C)c1NC(=O)Nc1ccc2c(c1)C(=O)N([C@@H](C)CO)C[C@H](C)[C@H](CN(C)S(=O)(=O)c1ccccc1)O2 | - | - | 0 | - | - | - | -
O=C1NC[C@H](c2ccccc2)OC(=O)[C@@H](Cc2ccc(F)cc2)C/C=C\C[C@H]1CC(=O)N(CCO)Cc1ccccc1 | 68.3 | 85.2 | 60.9 | 84.4 | - | -53.1 | 78.7 | Full FLuc ctr=50.8
COc1ccc(NC(=O)/C(Cl)=C(/Cl)S(=O)Cc2ccccc2)cn1 (stereo not drawn) | 105 | 98 | - | 88 | 0 | -95 | 99 | Full FLuc ctr=0
Cc1cccc(S(=O)(=O)N2CC[C@@H]3[C@H](CO)N(C)c4ccc(-c5ccc(C#N)cc5)cc4[C@@H]32)c1 | - | - | 0 | - | - | - | -
CC(C)NC(=O)N(C)C[C@@H]1Oc2ncc(C#Cc3ccccc3F)cc2C(=O)N([C@@H](C)CO)C[C@@H]1C | - | - | 0 | - | - | - | -
CCc1ccc2oc(C(=O)N3CCN(c4ccccc4OC)CC3)cc(=O)c2c1 | 0 | 60 | 0 | 0 | 0 | 0 | 50 | Full FLuc ctr=40
CC(C)(C)c1ccc(C(=O)NCCN2CCOCC2)cc1 | 0 | 0 | 0 | 0 | - | 0 | -
CCc1nnc(NC(=O)CSc2nnc3c(C)cc4c(C)ccc(C)c4n23)s1 | 0 | 60.0 | - | 0 | 0 | 0 | 65.5 | Full FLuc ctr=58.1
COCc1nc2ccccc2n1Cc1ccccc1 | 0 | 0 | - | 0 | 0 | 0 | -
COc1ccc(-c2cc(C(=O)Nc3cc(C)nn3-c3ccccc3)no2)cc1 | 0 | 0 | - | 0 | 0 | 0 | -
SMILES | Peg3 prom inh | Mdm2 MdmX PPI | LGR2 inh | CF NFkB inh | HSP90 inh | KKLEB cytotox | Mdm2-MdmX conf | others
Nc1c(C(=O)NC2CCCC2)c2nc3ccccc3nc2n1/N=C/c1cccnc1 | 0 | 51 | 0 | 0 | - | 0 | 0
CCOc1ccccc1NC(=O)c1cc(-c2cc(OC)c(OC)c(OC)c2)nc2ccccc12 | 0 | 54.7 | 0 | 0 | 0 | 0 | 0
N=c1sc2ccccc2n1-c1ccccc1 | 0 | 78.6 | - | 0 | 0 | 0 | 62.2 | Full FLuc ctr=56.7
CCOC(=O)C(C)(C)N(Cc1cccc(C)c1)S(=O)(=O)c1ccc(Cl)c([N+](=O)[O-])c1 | 87.9 | 57.5 | 0 | 0 | 0 | 0 | 0
COCCn1c(C)cc(C2=NNC(=Nc3ccc(Cl)cc3Cl)SC2)c1C | 0 | 0 | - | 0 | 0 | 0 | -
CN(C)c1ccnc2sc(C(N)=O)c(N)c12 | 0 | 97 | 0 | 91 | 0 | 0 | 81 | Full FLuc ctr=0
CCCCCCc1cc2cc(C(=O)Nc3ccc(OC)cc3)c(=O)oc2cc1O | 0 | 100.1 | 0 | 51.6 | 0 | -56.6 | 0
CN(C)c1ccc2c(c1)[C@@H]1C[C@H](CC(=O)NCc3ccc(Cl)cc3)O[C@@H](CO)[C@@H]1O2 | - | - | 0 | - | - | - | -
CCc1cccc(N=c2c([N+](=O)[O-])nn(-c3ccc4c(c3)OCCO4)n2O)c1 | 0 | 73 | 0 | 0 | 0 | 0 | 77 | Full FLuc ctr=62
C[C@H](CO)N1C[C@H](C)[C@@H](CN(C)S(C)(=O)=O)Oc2ccc(NC(=O)Nc3cccc4ccccc34)cc2C1=O | - | - | 0 | - | - | - | -
Cn1cccc1/C=C1\SC(=Nc2ccc(O)cc2)NC1=O | 0 | 67.6 | 0 | 0 | 0 | 0 | 62.0 | Full FLuc ctr=159.9
COC(=O)[C@@]1(Cc2ccccc2)[C@H]2C(=O)N(Cc3ccccc3)C(=O)[C@H]2[C@H]2CN=C(SCc3ccc(C)cc3)N21 | 0 | 57.8 | - | 0 | - | 0 | 65.5 | Full FLuc ctr=46.4
C[C@H]1CN([C@@H](C)CO)C(=O)Cc2cc(NC(=O)NC3CCCCC3)ccc2O[C@@H]1CN(C)CC1CC1 | - | - | 0 | - | - | - | -
O=C(N=Nc1c(O)[nH]c2ccc(Br)cc12)c1ccco1 | 0 | - | 0 | 0 | - | 0 | -
Cc1c(NC(=O)CSc2nnc3c4ccccc4n(CCc4ccccc4)c3n2)c(=O)n(-c2ccccc2)n1C | 0 | 100.3 | - | 0 | 0 | 0 | 90.5 | Full FLuc ctr=52.0
CC(=O)N(Cc1cc2c(C)cc(C)cc2[nH]c1=O)C1CCCCC1 | 0 | 0 | - | 0 | 0 | 0 | -
CCCC#Cc1ccc([C@H]2[C@H]3CN(C(=O)c4ccc(F)cc4)CC(=O)N3[C@H]2CO)cc1 | - | - | 0 | - | - | - | -
COc1ccccc1CNC(=O)OCc1nccnc1C(=O)Nc1ccc(Br)cn1 | 0 | 54.6 | 0 | 0 | 0 | 0 | 0
